The record followed here is the supplement of paper PMC13380429.

The subject of the test is Vero E6 infected with SARS-CoV-2. In words: inhibition of SARS-CoV-2 cytopathic effect; higher = more antiviral protection, active = above 15. As to conditions: 48 h. (In general: Damage to the host cells serves as the signal in cytopathic effect assays.)

Structures are written as SMILES. Values without a mark were called inactive.

`O=C(O)Cc1cccc(OCCCN(Cc2cccc(C(F)(F)F)c2Cl)CC(c2ccccc2)c2ccccc2)c1`: the “inhibition of SARS-CoV-2 cytopathic effect” value (shortened to “inhibition”) reads like this: (1 nM) 0.26%; (8.33 nM) 0.75%; (100 nM) 2.25%; (833.33 nM) 0.38%; (10000 nM) 8.79%.

On to `NC1CCN(c2c(F)cc3c(=O)c(C(=O)O)cn(C4CC4)c3c2Cl)C1` (stereo not given) [clinafloxacin], for which the “inhibition” value reads like this: (1 nM) 2.47%; (8.33 nM) 0.61%; (100 nM) -1%; (833.33 nM) -0.8%; (10000 nM) 0.5%.

On to `Nc1ncnc2c1c(-c1cccc(OCc3ccccc3)c1)cn2C1CC(CN2CCCC2)C1` (stereo in doubt), for which the “inhibition” value is -0.48% (1 nM); 0.04% (8.33 nM); 1.98% (100 nM); 0.14% (833.33 nM); 27.9% (active) (10000 nM).

As to `Nc1nc(OCc2ccccc2)c2nc[nH]c2n1` [O6-benzylguanine], the “inhibition” value (1 nM) was 2.66%; the “inhibition” value (8.33 nM) is 2.87%; the “inhibition” value (100 nM) was -5.93%; the “inhibition” value (833.33 nM) is -3.87%; the “inhibition” value (10000 nM) is -1.55%.

As for `CCOC(=O)c1ncc2[nH]c3cccc(OC(C)C)c3c2c1C`, the “inhibition” value by setting is: (1 nM) 2.48%; (8.33 nM) -1.73%; (100 nM) 3.11%; (833.33 nM) 5.05%; (10000 nM) 7.71%.

With `Oc1ncnc2[nH]ncc12` [allopurinol], the “inhibition” value (1 nM) was -15.3%; the “inhibition” value (8.33 nM) was -12.3%; the “inhibition” value (100 nM) is -11.2%; the “inhibition” value (833.33 nM) was -10.9%; the “inhibition” value (10000 nM) is -7.04%.

As to `CCN(CC)CCCC(C)Nc1nc(C)cc(Nc2ccc3nc(C)cc(N)c3c2)n1` (stereo not given), the “inhibition” value is -1.23% (1 nM); -0.04% (8.33 nM); 1.43% (100 nM); -0.56% (833.33 nM); 0.17% (10000 nM).

On to `Cc1c(F)cc(C(=O)NC2CC2)cc1-c1ccc(C(=O)NCC(C)(C)C)cn1` [losmapimod], for which the “inhibition” value runs as follows: (1 nM) 1.3%; (8.33 nM) 0.27%; (100 nM) -1.7%; (833.33 nM) -4.24%; (10000 nM) -5.03%.

On to `Cc1cccc(-c2[nH]c(C(C)(C)C)nc2-c2ccc3nccnc3c2)n1`, for which the “inhibition” value is 3.48% (1 nM); -0.18% (8.33 nM); 0.8% (100 nM); 0.91% (833.33 nM); 1.69% (10000 nM).

For the molecule `CC[C@H](C)[C@@H]1NC(=O)[C@H](Cc2ccc(O)cc2)NC(=O)[C@@H](N)CSSC[C@@H](C(=O)N2CCC[C@H]2C(=O)N[C@@H](CC(C)C)C(=O)NCC(N)=O)NC(=O)[C@H](CC(N)=O)NC(=O)[C@H](CCC(N)=O)NC1=O` [oxytocin], the “inhibition” value was 5.14% (1 nM); 3.79% (8.33 nM); 3.52% (100 nM); 0.66% (833.33 nM); -0.57% (10000 nM).

Regarding `CCOC(=O)N1CCC(=C2c3ccc(Cl)cc3CCc3cccnc32)CC1` [loratadine], the “inhibition” value reads like this: (1 nM) 1.77%; (8.33 nM) 0.5%; (100 nM) 0.11%; (833.33 nM) -0.88%; (10000 nM) -4.61%.

As for `C=CCN1CC[C@]23CCCC[C@H]2[C@H]1Cc1ccc(O)cc13` [levallorphan], the “inhibition” value was -1.28% (1 nM); 0.72% (8.33 nM); -1.34% (100 nM); -1.26% (833.33 nM); -3.54% (10000 nM).

As for `Cc1ccc(C(=O)Nc2cccc(C(F)(F)F)c2)cc1Nc1nc(-c2cccnc2)nc2c1cnn2C`, the “inhibition” value by setting is: (1 nM) -0.06%; (8.33 nM) 0.17%; (100 nM) 3.74%; (833.33 nM) 8.31%; (10000 nM) 28.1% (active).

With `CC1(COc2ccc(CC3SC(=O)NC3=O)cc2)CCCCC1` (stereo not given) [ciglitazone], the “inhibition” value was -1.15% (1 nM); -3.35% (8.33 nM); -1.82% (100 nM); 3.16% (833.33 nM); 4.02% (10000 nM).

Regarding `CC1=C(C(=O)Nc2cc3cn[nH]c3cc2F)C(c2ccc(C(F)(F)F)cc2)CC(=O)N1` (stereo not given), the “inhibition” value is, setting by setting: (1 nM) 1.8%; (8.33 nM) -1.07%; (100 nM) 1.5%; (833.33 nM) -0.29%; (10000 nM) -5.1%.

As to `CC(=O)NS(=O)(=O)c1ccc(NC(=O)c2ccccc2C(=O)O)cc1` [phthalylsulfacetamide], the “inhibition” value is -0.71% (1 nM); -1.43% (8.33 nM); -0.27% (100 nM); 0.53% (833.33 nM); -0.38% (10000 nM).

Turning to `CCCCC[C@H](O)/C=C/[C@H]1[C@H](O)CC(=O)[C@@H]1C/C=C\CCCC(=O)O` [dinoprostone], the “inhibition” value by setting is: (1 nM) -2.72%; (8.33 nM) 0.16%; (100 nM) -4.2%; (833.33 nM) 0.3%; (10000 nM) 0.05%.

As to `Oc1nc(O)c2nc(O)[nH]c2n1` [uric-acid], the “inhibition” value (1 nM) was -0.34%; the “inhibition” value (8.33 nM) was 0.2%; the “inhibition” value (100 nM) is -1.96%; the “inhibition” value (833.33 nM) is -1.44%; the “inhibition” value (10000 nM) is -0.42%.
